Records with an inconclusive call do not appear. A call without a number means that no potency is given here. Active and inactive are the calls of the source. Calls come from the whole dose curve; as a rule, active = well fitted inhibition curve with a large enough effect; inconclusive = small, poorly fitted or top-dose-only effect; inactive = no such curve, though single readings can be large or run the other way.

Experiment [1] concerns Zika virus NS2B-NS3 protease (unlinked complex). In words: Primary screen GU Rhodamine qHTS for Zika virus inhibitors: Unlinked NS2B-NS3 protease assay (AID 1347159). Note: nearly all actives have a fitted effect of over 60% in size. As to conditions: Recombinant ZIKV NS2B-NS3 protease, Rhodamine110 substrate fluorescence; series mostly up to 107 µM. Summed up:
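Unlinked NS2B/NS3, 25 nM; Rhod110 peptide, 1.5 microM; compounds, up to 114 microM. Reaction run 15 min at RT in 10 mM Tris-HCl pH 8.0, 0.01% Tween 20; kinetic fluorescence change fitted with a 4-parameter Hill model.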
A general note: Quantitative high-throughput screening tests each substance at several concentrations.

For experiment [2], the system named is Zika virus NS2B-NS3 protease (linked construct). Put plainly: Primary screen NINDS Rhodamine qHTS for Zika virus inhibitors (AID 1347160). Note: nearly all actives have a fitted effect of over 55% in size. As to conditions: purified NS2B-NS3 protease, Rhodamine110 substrate fluorescence; series mostly up to 57.1 µM. An outline of the steps:
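Single-chain NS2B-NS3 protease, 25 nM, pH 8.0; compounds preincubated 15 min. Activity: Rhodamine110 release from 1.5 microM substrate over 15 min, room temperature, data fitted to 4-parameter Hill.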

On to `CC1(C)CC2C(C1)C(C)(O)C13CC1(COC3=O)C2O` (configuration not stated), for which the Potency entry in experiment [1] and in experiment [2] was “inactive” each time.

Consider `COc1cc2c(cc1O)[C@H](c1ccc(O[C@@H]3O[C@H](CO)[C@@H](O)[C@H](O)[C@H]3O)c(OC)c1)[C@@H](CO)[C@](O)(CO)C2`, for which the Potency entry in experiment [1] and in experiment [2] was “inactive” throughout.

Regarding `CO[C@H]1C[C@@H]2CC[C@@H](C)[C@@](O)(O2)C(=O)C(=O)N2CCCC[C@H]2C(=O)O[C@H]([C@H](C)C[C@H]2CC[C@@H](OP(C)(C)=O)[C@H](OC)C2)CC(=O)[C@H](C)/C=C(\C)[C@@H](O)[C@@H](OC)C(=O)[C@H](C)C[C@H](C)/C=C/C=C/C=C/1C`, the Potency result in experiment [1] and in experiment [2] was “inactive” in each case.

Consider `NCCCNc1ccc(Nc2nccc(Nc3cc(C4CC4)[nH]n3)n2)cc1`, for which the Potency entry in experiment [1] and in experiment [2] was “inactive” in each case.

Turning to `CC1=C2C(O)C(=O)OC(c3ccoc3)C2(C)CCC1O` (configuration not stated), the Potency result in experiment [1] and in experiment [2] was “inactive” in each case.

Turning to `CC(C)(C)c1ccc(S(=O)(=O)NCc2ccc(C(=O)Nc3cccnc3)cc2)cc1`, the Potency entry in experiment [1] and in experiment [2] was “inactive” in each case.

On to `CC(=O)N1CCN(Cc2ccc([C@H](C)Nc3nccc(N4C(=O)OC[C@@H]4C(C)C)n3)cc2)CC1`, for which the Potency entry in experiment [1] and in experiment [2] was “inactive” throughout.

On to `CC1(C)CCCC2(C)C1C(O)C=C(CO)C2(O)CO` (configuration not stated), for which the Potency result in experiment [1] and in experiment [2] was “inactive” throughout.

Turning to `c1ccc(-c2csc(N3CCOCC3)n2)cc1`, the Potency entry in experiment [1] and in experiment [2] was “inactive” each time.

For `NCc1ccc(Nc2ncc(F)c(Nc3ccccc3)n2)cc1`, the Potency result in experiment [1] and in experiment [2] was “inactive” throughout.

For the compound `C[C@@H]1CN(Cc2ccccc2)C[C@H]1c1nc2c(cnn2C2CCOCC2)c(=O)[nH]1`, the Potency result in experiment [1] and in experiment [2] was “inactive” throughout.

`COC(=O)CC(O)C1OC(c2ccccc2)C(O)C1O` (configuration not stated): the Potency result in experiment [1] and in experiment [2] was “inactive” each time.

For the compound `CCN(CC)Cc1ccc(C(=O)N(CCc2ccccc2OC)[C@@H]2CCNC2)cc1`, the Potency entry in experiment [1] and in experiment [2] was “inactive” throughout.

As for `CC1COC2(OC3CC4C5CC(O[C@@H]6O[C@H](C)[C@@H](O[C@@H]7O[C@@H](C)[C@H](O)[C@@H](O)[C@H]7O)[C@H](O)[C@H]6O)C6CC(O)CCC6(C)C5CCC4(C)C3C2C)C(O)C1` (some centres not stated), the Potency result in experiment [1] and in experiment [2] was “inactive” each time.

For `CC1=C(C(=O)O)/C(=C\CO[C@@H]2O[C@H](CO)[C@@H](O)[C@H](O)[C@H]2O)C(OC(=O)/C=C\c2ccc(O)cc2)C1` (some centres not stated), the Potency result in experiment [1] and in experiment [2] was “inactive” in each case.

Take `COc1ccc(/C=C\C(=O)O)c(O[C@@H]2O[C@H](CO)[C@@H](O)[C@H](O)[C@H]2O)c1`: the Potency entry in experiment [1] and in experiment [2] was “inactive” each time.

For `C=C(F)c1sc(CNCCCNc2cc(=O)c3ccccc3[nH]2)c(C)c1Br`, the Potency result in experiment [1] and in experiment [2] was “inactive” in each case.

For `C=CC(=O)Nc1cc(Nc2ncc(Cl)c(-c3c[nH]c4ccccc34)n2)c(OC)cc1N(C)CCN(C)C`, the Potency entry in experiment [1] and in experiment [2] was “inactive” each time.

As for `Cc1ccc(C(=O)N(CCCN)C(c2nc3cc(Cl)ccc3c(=O)n2Cc2ccccc2)C(C)C)cc1` (configuration not stated), the Potency entry in experiment [1] and in experiment [2] was “inactive” in each case.

With `COC(=O)c1cc(OC)c(O[C@@H]2O[C@@H](C)[C@H](O)[C@@H](O)[C@H]2O)c(OC)c1`, the Potency entry in experiment [1] and in experiment [2] was “inactive” each time.

For the compound `C=C1C(=O)O[C@H](CCC)[C@H]1C(=O)O`, the Potency entry in experiment [1] and in experiment [2] was “inactive” in each case.

`COc1nc2sc(C(=O)NC3CC3)c(N)c2c(C)c1Cl`: the Potency entry in experiment [1] and in experiment [2] was “inactive” throughout.

Turning to `C[C@H](C/C=C/C(C)(C)O)[C@H]1CC[C@@]2(C)[C@@H]3[C@@H](O[C@@H]4O[C@H](CO)[C@@H](O)[C@H](O)[C@H]4O)C=C4C(CC[C@H](O)C4(C)C)[C@]3(C=O)CC[C@]12C` (some centres not stated), the Potency entry in experiment [1] and in experiment [2] was “inactive” throughout.

On to `CNC(=O)c1ccccc1Nc1nc(Nc2ccc3c(c2OC)CCC[C@@H](N2CCN(CCO)CC2)C3)ncc1Cl`, for which the Potency result in experiment [1] and in experiment [2] was “inactive” in each case.

In the case of `C=C1CC[C@@H]2[C@@](C)(CO[C@@H]3O[C@H](CO)C(O)[C@H](O)C3O)[C@H](O)CC[C@@]2(C)[C@@H]1CC/C(C)=C/CO` (some centres not stated), the Potency result in experiment [1] and in experiment [2] was “inactive” in each case.

For the compound `C[C@@H]1O[C@@H](O[C@@H]2CO[C@@H](O[C@H]3CC[C@@]4(C)C(CC[C@]5(C)C4CC=C4[C@@H]6CC(C)(C)CC[C@]6(C(=O)O[C@@H]6O[C@H](CO)[C@@H](O)[C@H](O)[C@H]6O)CC[C@]45C)[C@]3(C)CO)[C@H](O)[C@H]2O[C@@H]2O[C@H](CO)[C@@H](O)[C@H](O)[C@H]2O)[C@H](O)[C@H](O)[C@H]1O` (some centres not stated), the Potency result in experiment [1] and in experiment [2] was “inactive” in each case.

On to `O=C(O)[C@@H]1C[C@H]2C[C@@H](CCc3nn[nH]n3)CC[C@H]2CN1`, for which the Potency result in experiment [1] and in experiment [2] was “inactive” throughout.

On to `CC1(C)CC[C@]2(C(=O)O)CC[C@]3(C)C(=CCC4[C@@]5(C)CC[C@H](O[C@@H]6O[C@H](C(=O)O)[C@@H](O[C@@H]7OC[C@@H](O)[C@H](O)[C@H]7O)[C@H](O)[C@H]6O)C(C)(C)C5CC[C@]43C)C2C1O` (some centres not stated), for which the Potency entry in experiment [1] and in experiment [2] was “inactive” each time.

For `O=C(OC[C@H]1O[C@H](O[C@]2(CO)O[C@H](CO)[C@@H](O)[C@@H]2O)[C@H](O)[C@@H](O)[C@@H]1O)c1ccccc1`, the Potency entry in experiment [1] and in experiment [2] was “inactive” in each case.

With `CC(=O)/C=C/[C@H]1[C@](C)(O)[C@@H](O)[C@H](OC(C)=O)C2C(C)(C)CCC[C@@]21C` (some centres not stated), the Potency result in experiment [1] and in experiment [2] was “inactive” throughout.

Consider `COC(=O)CC(O)CC(O)/C=C/c1c(C)ccc2c1C(O)CC(C)C2` (configuration not stated), for which the Potency result in experiment [1] and in experiment [2] was “inactive” throughout.

The record behind these values is PubChem BioAssay (NCATS).
